High-throughput results as filed in PubChem.
ATG4B inh – ATG4B (human) cysteine protease inhibition. ATG4B cleavage of LC3-PLA2, NBD-HPC fluorescence, 1 h. Q9Y4P1. inhibition, % at 8.33 µM. actives 0.51% (n = 340,000). AID 504462; in the data active means inhibition above about 40%
CHRM1 antagonist – blocks human M1 muscarinic receptor; CHO-K1 hM1, Fluo-8 calcium fluorescence, ACh EC80 antagonist; actives 1.3% (n = 360,000); AID 588852; inhibition, % at 3 µM;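 active means percent inhibition above its own plate's cutoff, namely the mean of that plate's compound wells plus 3 SD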;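 further: peak over basal fluorescence ratio during 140 s after agonist addition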
Target sequence (P11229 whole entry, looked up): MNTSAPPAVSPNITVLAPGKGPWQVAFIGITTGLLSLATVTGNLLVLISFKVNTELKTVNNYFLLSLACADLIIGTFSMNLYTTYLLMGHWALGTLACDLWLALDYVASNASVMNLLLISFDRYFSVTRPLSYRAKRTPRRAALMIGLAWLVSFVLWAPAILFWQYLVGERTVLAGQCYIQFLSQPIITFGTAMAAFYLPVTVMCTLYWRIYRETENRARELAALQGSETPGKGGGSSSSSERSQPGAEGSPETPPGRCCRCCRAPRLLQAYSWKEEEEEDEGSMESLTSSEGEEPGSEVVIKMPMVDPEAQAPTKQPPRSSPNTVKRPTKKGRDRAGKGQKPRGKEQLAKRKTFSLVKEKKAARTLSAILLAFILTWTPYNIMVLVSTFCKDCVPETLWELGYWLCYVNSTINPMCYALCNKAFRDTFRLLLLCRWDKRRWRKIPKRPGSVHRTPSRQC
M1 ag – human M1 muscarinic receptor agonism; P11229; activation, % at 3 µM; CHO-K1 hM1, Fluo-8 calcium fluorescence, agonist mode; 0% DMSO, 100% acetylcholine EC100; actives 0.33% (n = 360,000);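 active means activation above the run's mean compound activation plus 3 SD, cut at about 16% in these data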;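 further: peak over basal fluorescence ratio within a 140 s kinetic read after compound addition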
Myeloid diff 2 – myeloid differentiation induction. ER-HoxA9 myeloid progenitors, lysozyme-GFP differentiation, flow cytometry. calls only at 10 µM. actives 1% (n = 360,000). AID 624256;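 active means normalized GFP-positive differentiation at or above the plate's own cutoff, the solvent-only control mean plus 3 SD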;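 further: cells exposed to compound for four days before flow analysis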
SKN-1 inh – blocks SKN-1 activity in C. elegans | C. elegans VP596 Pgst-4::GFP/RFP ratio, acrylamide-induced, 24 h | inhibition, % at 21.8 µM | actives 0.49% (n = 360,000) | AID 624304;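 active means interference check ratio from 0.5 to 1.5 plus GFP to RFP signal ratio inhibition reaching or exceeding a fixed threshold, cut at about 30% in these data, passing the limit was not always enough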
CHRM1 PAM – potentiates human M1 receptor response to acetylcholine | actives 0.088% (n = 360,000) | P11229 | CHO-K1 hM1, Fluo-8 calcium fluorescence, ACh EC20; 0% = ACh EC20, 100% = maximal ACh | activation, % at 3 µM; in the data active means activation above about 19%, passing the limit was not always enough
Myeloid diff CP1 – compounds promoting myeloid differentiation; shares compounds with Myeloid diff 2; ER-HoxA9 myeloid progenitors, GFP/Mac1 double-positive flow; calls only; actives 2% (n = 2,300); AID 651706;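 active means share of green or green-and-red cells above 9 and 9% in run 1 or 4 and 3% in run 2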
GFP autofluor – flagged as fluorescent in myeloid differentiation counter-screen; AID 651707; actives 7.4% (n = 2,300); shares compounds with Myeloid diff 2; ER-HoxA9 myeloid progenitors, no estrogen, GFP autofluorescence flow cytometry; vehicle wells 0%, positive control 100%; fluorescence response, % (concentration not given with the values);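 active means over 5% cells positive for green fluorescent reporter, or over 2% positive for both it and APC stain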
Large screens that a line does not name were inactive (follow-up assays come after a bar, where shown). The list is not random: actives were taken first. Their share in the collection is about 3.5%.

CC1C(=O)N(Cc2cn(CCC3OCCCO3)nn2)CCS(=O)(=O)N1Cc1ccc(-c2ccccc2)cc1 (centres undefined)	Myeloid diff 2 active (no result: ATG4B inh) | Myeloid diff CP1 inactive | GFP autofluor inactive
COc1ccc(/C=N/Nc2c(Cl)cc(Cl)cc2Cl)cc1CN1CCOCC1	none | Myeloid diff CP1 inactive | GFP autofluor inactive
CCCCOc1ccc(OC(=O)Nc2cc(Cl)ccc2OC)cc1	none | Myeloid diff CP1 active | GFP autofluor inactive
Cc1cc(C)c(C#N)c(SCC(O)CS(=O)(=O)Cc2ccccc2)n1 (centres undefined)	none | Myeloid diff CP1 inactive | GFP autofluor inactive
O=C1C(=Cc2cn(-c3ccccc3)nc2-c2ccc(OCc3ccccc3)cc2)SC(=S)N1CCS(=O)(=O)O	none (no result: ATG4B inh)
Cc1ccc(-c2[nH]c(-c3ccccc3)nc2SCC(=O)NCC2CCCO2)cc1 (centres undefined)	none
CCC1(CC)NC(=O)N(CC(=O)OCC(=O)Nc2cc(C)ccc2C)C1=O	Myeloid diff 2 active | Myeloid diff CP1 inactive | GFP autofluor inactive
Cc1cccc(C)c1OCC(=O)Nc1ccc(NC(=O)c2ccco2)cc1	none
Nc1nnc(CCOc2ccccc2Cl)s1	none | Myeloid diff CP1 inactive | GFP autofluor inactive
CCOC(=O)c1ccc(NC(=O)CN2CCc3ccccc3C2)cc1	none | Myeloid diff CP1 inactive | GFP autofluor inactive
Nc1ccc(C#Cc2ccc3c(=O)c4ccccc4oc3c2)cc1	none | Myeloid diff CP1 active | GFP autofluor inactive
Cc1ccc(-c2cc(=O)c3cc(F)ccc3[nH]2)cc1	none
c1ccc(Cc2c(-c3ccccc3)nc3c4ccccc4ccn23)cc1	Myeloid diff 2 active (no result: ATG4B inh) | Myeloid diff CP1 inactive | GFP autofluor inactive
O=C(Nc1cccc(C(F)(F)F)c1)C1C2CC3OC(=O)C1C3C2 (centres undefined)	Myeloid diff 2 active | Myeloid diff CP1 inactive | GFP autofluor inactive
CCOc1ccc(S(=O)(=O)Nc2cccc(C(=O)NCCCN3CCCC3=O)c2)cc1	none | Myeloid diff CP1 inactive | GFP autofluor inactive
C[C@H](CO)N1C[C@H](C)[C@@H](CN(C)S(C)(=O)=O)Oc2ccc(NC(=O)Cn3cnnn3)cc2C1=O	none
COC(=O)C1=C(C)Nc2nnnn2C1c1ccco1 (centres undefined)	none (no result: Myeloid diff 2) | Myeloid diff CP1 inactive | GFP autofluor inactive
CCOC(=O)CN1C(=O)SC(Nc2ccc(C)cc2)C1=O (centres undefined)	none
Cc1cccc(NC(=O)c2cc(NC(=O)c3ccco3)ccc2Cl)n1	none | Myeloid diff CP1 inactive | GFP autofluor inactive
COc1ccccc1-c1ccc2c(c1)O[C@@H](CN(C)C(=O)Nc1cccc(F)c1)[C@H](C)CN([C@H](C)CO)S2(=O)=O	none (no result: ATG4B inh) | Myeloid diff CP1 inactive | GFP autofluor inactive
CCOc1ccc(C(C)=O)cc1COC(=O)c1ccccc1C(=O)N(C)Cc1ccccc1	none
CN(Cc1ccccc1)C(=O)c1ccc(NC(=O)Cc2cccc(NC(=O)C3CCCN(C(=O)C4CCCCC4)C3)c2)cc1 (centres undefined)	none | Myeloid diff CP1 inactive | GFP autofluor inactive
CC(C)(C)C(=O)CNS(=O)(=O)c1ccc(S(=O)(=O)NC2CC2)cc1	none
CCc1nc2c(OCCC3CCCCC3)cccn2c1N(C)C(=O)c1cccs1	none (no result: ATG4B inh)
CN1CCN(c2ccc(-c3cc(NC=O)c4ncc(-c5ccccc5)n4c3)cc2)CC1	none (no result: ATG4B inh) | Myeloid diff CP1 inactive | GFP autofluor inactive
Cc1ccc2cc(C#N)c(N3CCCN(C(=O)C4CCCO4)CC3)nc2c1C (centres undefined)	none | Myeloid diff CP1 inactive | GFP autofluor inactive
CCOC(=O)C1CCCN(C(=O)CNS(=O)(=O)c2ccc(Br)s2)C1 (centres undefined)	Myeloid diff 2 active | Myeloid diff CP1 inactive | GFP autofluor inactive
COC(=O)c1cccc(C(=O)Nc2ccc(F)cc2)n1	none | Myeloid diff CP1 inactive | GFP autofluor inactive
N#CC1(Nc2ccc(Br)cc2)CCCC1	none
CCOCC(=O)Nc1ccc2c(c1)N(S(=O)(=O)c1cccs1)CCC2	none
Cc1ccn2c(NC3CCCCC3)c(-c3cccc(SC4CCCCC4)c3)nc2c1	none
Cc1nc2ccccc2c(=O)n1CCc1ccccc1	none
CC(C)(C)OC(=O)N(CCc1ccccc1)Cc1ccccc1OCc1cccc(NC(=O)C2CC2)c1	Myeloid diff 2 active (no result: ATG4B inh) | Myeloid diff CP1 inactive | GFP autofluor inactive
C=CCOC(=O)C1=C[C@H](c2csc3ccccc23)C[C@H](OCCCCO)O1	none
CC(C)(C)CC(C)(C)NCC(O)COc1c(F)cc(Br)cc1F (centres undefined)	Myeloid diff 2 active | Myeloid diff CP1 inactive | GFP autofluor inactive
CCOC(=O)C(=CNc1cc(C)nn1-c1ccccc1)C(=O)OCC	none | Myeloid diff CP1 inactive | GFP autofluor inactive
CC(OC(=O)CCc1ccccc1)C(=O)Nc1ccc(Cl)cn1 (centres undefined)	none
CCN(Cc1ccc(OC)c(COC)c1)CC1CCCN(CCc2cccc(F)c2)C1 (centres undefined)	none
COc1ccc(C(CNC(=O)c2ccc(S(=O)(=O)N(C)C)cc2)N(C)C)cc1 (centres undefined)	none
CCOC(=O)C1(CCc2ccccc2)CCN(C(=O)c2ccoc2)CC1	none
Cc1nc2ccccn2c1C(=O)/C=C/c1ccc(F)cc1	none | Myeloid diff CP1 inactive | GFP autofluor inactive
CC1(C)N=C(N)N=C(N)N1c1cc(Cl)ccc1Cl	none (no result: ATG4B inh)
COc1cccc(NC(=O)CNC(=O)N2CC(=O)Nc3ccccc32)c1	none
Cc1ccc(S(=O)(=O)N2CCOCC2)cc1NC(=O)COC(=O)COc1ccc(C#N)cc1	none (no result: ATG4B inh)
CN(C)CC(CCC(CN(C)C)C(O)(c1ccccc1)c1ccccc1)C(O)(c1ccccc1)c1ccccc1 (centres undefined)	none (no result: CHRM1 antagonist, M1 ag, Myeloid diff 2, SKN-1 inh, CHRM1 PAM)
CC(=O)N1Cc2ccccc2CC1C(=O)NCc1ccccc1F (centres undefined)	none
COc1ccc2[nH]c3nc(SCC(=O)NNC(=O)c4ccc(OC)c(OC)c4)nnc3c2c1	none | Myeloid diff CP1 inactive | GFP autofluor inactive
CC1C(=O)N(Cc2cn(CCC3OCCCO3)nn2)CCS(=O)(=O)N1Cc1ccc(-c2ccc(Cl)cc2)cc1 (centres undefined)	none (no result: ATG4B inh)
Cn1c(N)c(N=O)c(=O)n(C)c1=S	none
Cn1ccc2c(-c3ccc(C(C)(C)C)cc3)cc3c(c21)C1CCC3O1 (centres undefined)	Myeloid diff 2 active (no result: ATG4B inh) | Myeloid diff CP1 active | GFP autofluor inactive
CCCn1ncc(CN2CCC(C(=O)Nc3cccc(-c4cccc(F)c4)c3)CC2)c1C	Myeloid diff 2 active | Myeloid diff CP1 inactive | GFP autofluor inactive
CCOC(=O)Cc1csc(NC(=O)c2sc3nc4ccc(CC)cc4cc3c2N)n1	none | Myeloid diff CP1 inactive | GFP autofluor inactive
